IDH1 R132H inh = qHTS for Inhibitors of mutant isocitrate dehydrogenase 1 (IDH1): qHTS; Isocitrate dehydrogenase [NADP] cytoplasmic (Homo sapiens), O75874; IDH1-R132H enzyme, NADPH consumption, diaphorase/resazurin fluorescence; Potency, µM (doses to about 76.6 µM), most hits filed as inhibitors; 0.093% of 390,000 active; AID 602179, 2012; further: nearly all actives have a fitted effect of over 65% in size
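IDH1-R132H (0.5 ug/mL dispensed) in pH 7.5 Tris buffer was preincubated 30 min with compound, then given a substrate mix of 0.016 mM NADPH and 2 mM alpha-KG for 80 min at room temperature; remaining NADPH was read by diaphorase/resazurin fluorescence.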
PKM2 activator = qHTS Assay for Activators of Human Muscle isoform 2 Pyruvate Kinase | Pyruvate kinase PKM (Homo sapiens), P14618 | AID 1631, 2009 | Potency, µM (titrated, usually from 57.5 µM), hits mostly activators | 0.34% of 260,000 active | purified PKM2, Kinase-Glo ATP luminescence, activation; response scale: 0% is enzyme alone, no compound; further: nearly all actives have a fitted effect of over 55% in size
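hPK-M2, >95% pure; 0.1 mM ADP / 0.5 mM PEP final; imidazole pH7.2 buffer w/ 7 mM MgCl2, 50 mM KCl; 1 h RT; Kinase-Glo lum. Intermediate enzyme activity for dual inhibitor/activator qHTS.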
GLS inh = qHTS for Inhibitors of Glutaminase (GLS); Glutaminase kidney isoform, mitochondrial (Homo sapiens), O94925; GLS enzymatic activity, qHTS titration; Potency, µM (series often up to 45.5 µM), actives largely listed as inhibitors; 0.21% of 410,000 active
Target sequence (O94925 whole entry, looked up, canonical isoform): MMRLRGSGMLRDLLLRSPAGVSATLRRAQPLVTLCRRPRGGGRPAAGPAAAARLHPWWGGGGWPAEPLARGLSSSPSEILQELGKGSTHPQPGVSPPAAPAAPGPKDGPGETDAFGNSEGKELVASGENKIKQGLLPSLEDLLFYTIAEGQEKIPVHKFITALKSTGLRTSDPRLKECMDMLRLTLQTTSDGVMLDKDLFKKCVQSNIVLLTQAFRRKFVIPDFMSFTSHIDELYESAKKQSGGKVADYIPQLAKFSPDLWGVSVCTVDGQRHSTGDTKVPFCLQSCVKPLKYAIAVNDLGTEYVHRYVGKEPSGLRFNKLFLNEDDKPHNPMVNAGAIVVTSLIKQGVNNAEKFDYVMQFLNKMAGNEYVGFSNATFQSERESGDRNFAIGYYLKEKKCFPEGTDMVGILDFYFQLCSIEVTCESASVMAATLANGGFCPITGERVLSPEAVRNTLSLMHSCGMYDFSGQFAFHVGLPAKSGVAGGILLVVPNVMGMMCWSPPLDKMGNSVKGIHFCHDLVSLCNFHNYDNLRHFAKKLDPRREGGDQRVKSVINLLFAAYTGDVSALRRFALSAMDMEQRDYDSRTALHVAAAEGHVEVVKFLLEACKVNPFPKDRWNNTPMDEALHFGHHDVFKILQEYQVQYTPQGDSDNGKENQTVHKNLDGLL
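Assay buffer: 45 mM KH2PO4 pH 8.2, 0.02% Tween-20. hKGA acts on L-glutamine (1 mM solution added); product glutamate is reported by an oxidase/peroxidase Amplex Red coupling, with fluorescence taken at baseline and 30 min.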
LDHA block = qHTS assay for inhibitors of human lactate dehydrogenase; purified LDHA, NADH/diaphorase-resazurin fluorescence; stronger effect = lower value; 0.15% of 480,000 active; activity change, % (values are at about 110 or 230 µM); in the data active means activity change below about -30%; inconclusive means mostly about -25% to -30%
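Resorufin fluorescence (ex540/em590), read at 0 and 20 min after diaphorase/resazurin addition, reports the NADH left after a 5 min room-temperature reaction of 2 nM human LDH5 with 0.06 mM NADH and 0.2 mM pyruvate.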
TrxR1 inh = qHTS Assay for Inhibitors of Mammalian Selenoprotein Thioredoxin Reductase 1 (TrxR1): qHTS; recombinant rTrxR1, NADPH fluorescence consumption, selenite substrate; 1% of 390,000 active; Thioredoxin reductase 1, cytoplasmic (Rattus norvegicus), O89049; Potency, µM (top dose mostly 114 µM), most hits filed as inhibitors; further: nearly all actives have a fitted effect of over 65% in size
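Rat TrxR1 (90 nM in the dispensed reagent) was pre-reduced with 400 uM NADPH for 5 min at room temperature, then incubated with compound for 15 min. After 400 uM selenite was added, NADPH fluorescence (Ex 340/Em 450 nm) was followed for 8 min.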
TrxR1 substrate = qHTS Assay for Substrates of Mammalian Selenoprotein Thioredoxin Reductase 1 (TrxR1): qHTS; purified TrxR1 substrate turnover, NADPH consumption readout; Potency, µM (doses to about 114 µM); 0.01% of 390,000 active; AID 588456, 2011; Thioredoxin reductase 1, cytoplasmic (Rattus norvegicus), O89049; further: nearly all actives have a fitted effect of over 50% in size
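Rat TrxR1, dispensed at 90 nM, was prereduced with 400 uM NADPH (final) for 5 min at ~22 deg C, then incubated with compound 15 min before 400 uM selenite. A first-read NADPH fluorescence drop versus no-compound background flagged substrates.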
Of the large screens only hits and unclear results are named; the others gave an inactive call. This is a sample that favours compounds with a hit; in the whole collection about 1.4% have one here. Unless noted, the call rests on the fitted dose curve; in most records, active means well fitted curve in the direction sought with a large enough effect; inconclusive means small, poorly fitted or top-dose-only effect, or another doubt; inactive means no such curve, though single readings can be large; an effect the other way counts as inactive or inconclusive.

COc1ccc(N(C(=O)CCl)C(C(=O)NCCc2ccccc2)c2cccs2)cc1 (stereo not given)	TrxR1 inh 11µM
CCOC(=O)N1CCN(c2cc(=O)n(-c3ccc(OC)cc3)c(=O)[nH]2)CC1	TrxR1 inh inconclusive
COC(=O)c1ccc2c(c1)C(C)(C)C(/C=C/c1ccccc1O)=[N+]2C	IDH1 R132H inh 35.5µM, TrxR1 inh 79.4µM
Cc1ccc(/C=C/C(=O)OC(C)C(=O)Nc2ccc(Cl)cn2)o1 (stereo not given)	TrxR1 inh 14µM
Cc1ccc(CNC(=O)CCS(=O)(=O)c2cccc3nonc23)cc1	TrxR1 inh 56.2µM
N#Cc1c(C(F)(F)F)cc(-c2cccs2)nc1SCc1ccc(Cl)nc1	TrxR1 inh 50.1µM
COC(=O)C1CCN(c2cc(=O)n(-c3ccc(OC)cc3)c(=O)[nH]2)CC1	TrxR1 inh 28.2µM
C#CCOCCOCCOCCNc1nc(N2CCN(C(=O)C([C@@H](C)CC)n3cc(C(N)COC(=O)C(F)(F)F)nn3)CC2)nc(N2CCN(C(=O)[C@H](CCCCN)n3cc(C(N)[C@H](C)CC)nn3)CC2)n1 (stereo not given in full)	TrxR1 inh 50µM (no result: PKM2 activator)
COC(=O)[C@@]1(Cc2ccc(OC)cc2)[C@H]2c3cc(C(=O)N(C)C)n(Cc4ccc(C)o4)c3C[C@H]2CN1C(=O)c1ccccc1	PKM2 activator 8.9µM (no result: IDH1 R132H inh, GLS inh, LDHA block, TrxR1 inh, TrxR1 substrate)
CN(C(=O)/C=C/c1ccco1)c1ccccc1C(=O)O	TrxR1 inh 28µM
COc1cc(/C=C(/C#N)C(=O)Nc2ccccc2C(F)(F)F)cc(Br)c1OC	none (no result: IDH1 R132H inh, PKM2 activator, GLS inh, TrxR1 inh, TrxR1 substrate)
CN1CCN/C1=C(/C(Cl)=C(Cl)Cl)[N+](=O)[O-]	TrxR1 inh 3.16µM
Cc1ccc2nc(SCC(=O)Nc3ccccc3C(=O)Nc3ccc4c(c3)OCO4)[nH]c2c1	none (no result: IDH1 R132H inh, PKM2 activator, GLS inh, TrxR1 inh, TrxR1 substrate)
COc1ccc(NC(=O)c2nc(S(=O)(=O)Cc3ccc(C)cc3)ncc2Cl)cc1	TrxR1 inh 2.5µM (no result: IDH1 R132H inh, PKM2 activator)
CC(=O)N(c1ccc(C)cc1)S(=O)(=O)c1ccc(Cl)cc1	none
Cc1ccc(CN2CC(C(=O)N3CCN(c4ccccc4O)CC3)CC2=O)cc1 (stereo not given)	GLS inh 7.1µM (no result: PKM2 activator)
CCN(CC)S(=O)(=O)c1ccc(Cl)c(C(=O)NC2CCN(Cc3ccccc3)CC2)c1	none (no result: PKM2 activator)
CC1CCN(C(=O)COC(=O)c2cc(Cl)c3c(c2)OCO3)CC1	none (no result: PKM2 activator)
COc1cccc(C2C(C(=O)Nc3ccccc3)=C(C)Nc3nc(SC)nn32)c1OC (stereo not given)	none (no result: IDH1 R132H inh, PKM2 activator, GLS inh, TrxR1 inh, TrxR1 substrate)
COC(=O)c1ccc(NC(=O)C2C3C=CC(C3)C2C(=O)O)cc1 (stereo not given)	none (no result: PKM2 activator)
O=C(/C=C/c1ccco1)Nc1ccccc1C(=O)O	TrxR1 inh 14µM
O=C(/C=C/c1ccco1)Nc1ccccc1C(=O)Nc1cccc(C(=O)O)c1	TrxR1 inh inconclusive
N#Cc1ccc(-c2ccc(OCC(=O)c3ccc4c(c3)OCCO4)cc2)cc1	none (no result: IDH1 R132H inh, PKM2 activator, GLS inh, TrxR1 inh, TrxR1 substrate)
CCC(=O)Nc1sc2c(c1C(=O)Nc1cccc(C)c1)CCCC2	none (no result: PKM2 activator)
COc1cccc(CN2CCN(Cc3cc(OC)c(OC)c(OC)c3)CC2)c1OC	LDHA block -35
Cc1cccc(-c2noc(-c3ccc(Br)cc3)n2)c1	none (no result: IDH1 R132H inh, PKM2 activator, GLS inh, TrxR1 inh, TrxR1 substrate)

Screening data (PubChem BioAssay)
